# High-throughput results deposited in PubChem by National Center for Advancing Translational Sciences (NCATS).
# Rab9 promoter act: Rab9 promoter activation. AID 485297. actives 2.8% (n = 320,000). Potency, µM (top dose mostly 9.22 µM), inactives show top-dose activation, negative = inhibition, usual class: activators. Huh7 Rab9 promoter-luciferase reporter, luminescence, 24 h; note: % of control where 0% means no effect; nearly all actives have a fitted effect of over 60% in size
#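 Promoter activation is measured as luciferase luminescence in Huh7 cells stably transfected with a Rab9 promoter–luciferase construct, following 24 h compound exposure at 37 °C and 10 min reagent incubation at ambient temperature.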
# NPC1 prom act: activators of NPC1 promoter; Huh7 NPC1 promoter luciferase reporter, 24 h; AID 485313; Potency, µM (top dose mostly 9.22 µM), inactives show top-dose activation, usual class: activators; actives 2.4% (n = 320,000); note: % of control where 0% means no effect; nearly all actives have a fitted effect of over 60% in size
#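 In 1536-well qHTS, Huh7 cells harboring an NPC1 promoter–luciferase construct received compound for 24 h; activation was quantified by luminescence following luciferase reagent addition.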
# FLuc modulator: counter-screen for miR-21 project: firefly luciferase inhibitors or activators | P08659 | purified FLuc, Km substrates, luminescence inhibition | Potency, µM (top dose mostly 57.5 µM), without a hit: top-dose activity change, negative = inhibition, usual class: inhibitors | actives 6.9% (n = 360,000) | AID 588342;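 note: plate controls were vehicle for no effect and reference inhibitor for full effect; nearly all actives have a fitted effect of over 55% in size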
# Target sequence (P08659 whole entry, looked up): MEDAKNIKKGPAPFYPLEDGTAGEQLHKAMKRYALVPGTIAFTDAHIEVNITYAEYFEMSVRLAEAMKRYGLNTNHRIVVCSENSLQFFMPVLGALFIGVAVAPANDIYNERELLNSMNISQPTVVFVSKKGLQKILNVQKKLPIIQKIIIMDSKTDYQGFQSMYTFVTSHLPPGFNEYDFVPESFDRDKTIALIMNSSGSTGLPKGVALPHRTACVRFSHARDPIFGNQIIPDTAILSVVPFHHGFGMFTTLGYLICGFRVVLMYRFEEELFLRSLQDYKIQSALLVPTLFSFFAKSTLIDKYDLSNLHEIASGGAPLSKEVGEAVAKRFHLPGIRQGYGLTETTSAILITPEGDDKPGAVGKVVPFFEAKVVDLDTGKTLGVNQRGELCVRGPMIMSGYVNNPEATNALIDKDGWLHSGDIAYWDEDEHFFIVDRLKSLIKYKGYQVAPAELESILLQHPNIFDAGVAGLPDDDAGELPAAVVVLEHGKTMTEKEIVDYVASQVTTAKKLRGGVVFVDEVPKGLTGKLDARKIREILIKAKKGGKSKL
#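 Biochemical qHTS of compounds, final roughly 60 µM downward over six points, against 10 nM purified firefly luciferase using Km concentrations of substrates (10 uM D-luciferin, 10 uM ATP) in Tris acetate pH 7.5 buffer; luminescence output.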
# ELG1 genotoxic: induces genotoxicity in HEK293T cells with luciferase-tagged ELG1; Potency, µM (titrated, usually from 46 µM), inactives show at the top dose activity change, positive = activation, most hits filed as activators; HEK293T ELG1-luciferase reporter, luminescence, 16 h; actives 1.3% (n = 330,000); note: % of control where 0% means no effect; nearly all actives have a fitted effect of over 60% in size
#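 Luminescence read-out: rising ELG1-luciferase signal, reflecting elevated ELG1 protein under genetic stress, flags genotoxic compounds. Cells were treated for 16 hr at 37 °C before ONE-Glo detection.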
# p53 reactivation: restores transcriptional activity of mutant p53; Potency, µM (top dose mostly 92.2 µM), without a hit: top-dose activity change, positive = activation, actives largely listed as activators; actives 0.063% (n = 320,000); H1299 p53-A138V BP100-luciferase reporter, luminescence, 24 h; AID 504706; note: % of control where 0% means no effect; nearly all actives have a fitted effect of over 45% in size
#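 H1299 (p53-null), stable ts p53-A138V + BP100-Luc; 1000 cells/well, Opti-MEM/10% FBS; cpd 4 pt, 1:5; 24 h, 37 deg C, 5% CO2; detection reagent 10 min RT; luminescence.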
# SMN2 splice enh: increases expression of the SMN2 splice variant | HEK293 SMN2-luciferase splicing reporter, luminescence, 30-36 h | Potency, µM (titrated, usually from 46.1 µM), without a hit: at the highest dose activity change, positive = activation, hits mostly activators | actives 2.8% (n = 210,000) | AID 1458; note: % of control where 0% means no effect; nearly all actives have a fitted effect of over 55% in size
#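 HEK293 cells carry an SMN2 […]–luciferase reporter in which exon 7 inclusion puts luciferase in frame. Cells were plated 10-12 h before compound addition, then incubated 30-36 h at 37C. ONE-Glo luminescence was read; sodium butyrate at 4.5 mM final served as control.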
# An asterisk follows results filed as active; u = inconclusive; x = not tested or not shown; [ ] = remark or other dose. Most compounds without a hit are left out; they make up all but 7.4% or so of the library. Calls come from the whole dose curve; as a rule, active = well fitted curve in the direction sought with a large enough effect; inconclusive = small, poorly fitted or top-dose-only effect, or another doubt; inactive = no such curve, though single readings can be large; an effect the other way counts as inactive or inconclusive. Potency is the fitted concentration of half-maximal effect.
SMILES,Rab9 promoter act,NPC1 prom act,FLuc modulator,ELG1 genotoxic,p53 reactivation,SMN2 splice enh
COc1ccccc1N1CCN(/N=C/c2ccc(O)c(O)c2)CC1,-21%,-28%,u,u,4%,u
COc1ccc(NC(=O)CN2CCC(C)CC2)c([N+](=O)[O-])c1,5%,13%,u,16µM*,u,-1%
C[C@@H]1OC(Nc2ccc(N=Nc3ccccc3)cc2)[C@H](O)[C@H](O)[C@H]1O (some centres undefined),u,u,24µM*,11%,2%,x
Cc1ccc(-c2cccc(OC(=O)c3ccccc3F)c2)cc1,7%,-8%,5.4µM*,8%,3%,17%
Cn1c(=O)c2c(SCC(=O)NCc3ccco3)nc(-c3cccc(F)c3)nc2n(C)c1=O,x,x,-5%,x,x,x
O=C1CCCC(O)=C1C=Nc1ccc2c(c1)oc1ccccc12,u,25%,2.1µM*,0%,5%,u
CCCOc1cccc(-c2cc(C(=O)N/N=C/c3cccnc3)c3ccccc3n2)c1,-4%,2%,7.6µM*,-15%,-2%,x
Cn1c(=O)oc2cc(S(=O)(=O)Nc3ccc(F)cc3)ccc21,-3%,-2%,-1%,-1%,3%,x
N#C/C(=C\c1ccc(-c2ccccc2C(=O)O)o1)c1nc2ccccc2[nH]1,0%,6%,12µM*,12%,9%,-6%
Cc1cc(C(=O)COC(=O)C23CC4CC(CC(O)(C4)C2)C3)c(C)n1C,x,x,x,8.2µM*,u,x
Cc1cc(NCCCn2ccnc2)n2ncc(-c3ccccc3)c2n1,0.11µM*,0.4µM*,0.34µM*,0.29µM*,-5%,-38%
O=C(CS(=O)(=O)c1cccc2nsnc12)Nc1ccc(F)cc1F,x,x,-2%,x,x,x
COc1ccccc1-c1cc(C(=O)N/N=C/c2ccc(C)s2)c2ccccc2n1,-2%,-1%,u,2%,-1%,u
O=C(Cn1c(=O)n(Cc2ccc(C(=O)NCc3ccccc3Cl)cc2)c(=O)c2ccccc21)Nc1ccc(F)cc1,x,x,-6%,x,x,-1%
CCOC(=O)c1cnn(-c2ncnc3c2cnn3C)c1N,u,u,u,u,17%,x
CC(C)OCCCNC(=O)c1cccc(NC(=O)c2ccccc2)c1,1%,-2%,-16%,-3%,1%,-3%
Cc1ccc(C)c(NS(=O)(=O)c2ccc3oc(=O)c4ncn(C)c4c3c2)c1,x,x,-4%,x,x,x
C=CCOc1c(CNc2cccc(C(=O)O)c2)cccc1OCC,3%,10%,-14%,7%,7%,1%
CCOC(=O)NC(=O)/C(C#N)=C\Nc1ccc(Cl)cc1Cl,u,-23%,13µM*,16%,13%,-8%
COc1ccc(-c2nc(-c3ccncc3)no2)cc1OC,26%,u,9.5µM*,16µM*,u,u
C/C(=N\Nc1cc(N2CCOCC2)ncn1)c1ccccc1,2.5µM*,2.5µM*,5.4µM*,u,7%,x
CCCN(CC1CC1)C(=S)NC(=O)c1cc(Br)ccc1Cl,1%,6%,-8%,-1%,5%,x
O=C(Nc1ccc2c(c1)OCO2)Nc1ccccn1,0.89µM*,2.8µM*,12µM*,u,23%,x
CC(C)=CCN1CCN(Cc2cnc(N3CCCC3)s2)CC1CCO (centres undefined),8%,-1%,-1%,-2%,-2%,x
COc1ccc(/C=C2/N=C(SC3CCOC3=O)N(c3cccc(OC)c3)C2=O)cc1 (centres undefined),0%,2%,-14%,0%,-18%,x
SMILES,Rab9 promoter act,NPC1 prom act,FLuc modulator,ELG1 genotoxic,p53 reactivation,SMN2 splice enh
Oc1ccc(/C=N/N=C(c2ccccc2)c2ccccc2)c(O)c1O,-3%,-9%,u,-4%,20%,7%
O=C(CCN1C(=O)/C(=C/c2ccc(Cl)cc2)SC1=S)Nc1ccc(C(=O)O)cc1,0%,-5%,11µM*,0%,1%,x
CC(C)C(C)(C#N)NC(=O)CSc1ncnc2sc(-c3ccccc3)cc12 (centres undefined),-2%,0%,u,-7%,-7%,x
Clc1ccccc1-c1nnc2sc(-c3ccc4c(c3)OCO4)nn12,14%,-4%,u,u,-2%,u
c1ccc(Oc2cccc3cccnc23)nc1,-3%,-6%,-1%,2%,7%,x
CCc1nnc(NC(=O)c2oc3cc(C)c(C)cc3c2C)s1,6%,16%,-1%,9%,18%,u
O=C(Nc1ccc2c(c1)OCO2)N1CCN(c2ccccc2Cl)CC1,u,u,19µM*,u,20%,1%
COc1ccccc1NC(=O)Nc1nc(C(C)(C)C)cs1,15%,-3%,8.5µM*,-4%,-2%,6%
COc1cc(CN2CCN(S(=O)(=O)c3ccc(NC(C)=O)cc3)CC2)cc(OC)c1OC,x,x,0%,x,x,x
O=C(CCn1c(=O)c2ccccc2n(Cc2cccc(Cl)c2)c1=O)NCCc1ccccc1,x,x,0%,x,x,-5%
CSc1ccc(N=Nc2c(C)[nH]n(C)c2=O)cc1,18%,2%,19µM*,u,0%,x
CC(C)NC(=O)N1CCCC2(CCN(C(=O)c3csnn3)CC2)C1,x,x,x,x,x,6%
CCOc1ccc2nc3sc(C(=O)N4CCOCC4)c(N)c3cc2c1,0.56µM*,0.56µM*,1.5µM*,2%,6%,1.3µM*
COC(=O)c1nn(-c2ccc(-c3ccccc3)cc2)cc1O,u,u,0.34µM*,13%,31%,u
O=C(O)c1cc2c(cc1S(=O)(=O)O)[C@H]1[C@@H](C3[C@H]2[C@@]2(Cl)C(Cl)=C(Cl)C3(Cl)C2(Cl)Cl)[C@]2(Cl)C(Cl)=C(Cl)C1(Cl)C2(Cl)Cl (some centres undefined),x,x,x,x,x,-4%[9.22 µM]
CCOc1cccc(/C=C/c2ccc3cccc(O)c3n2)c1O,u,u,5.4µM*,23µM*,10µM*,x
COCCNC(=O)COCc1cc(-c2ccc3c(c2)OCO3)on1,-1%,-4%,u,5%,6%,x
COc1ccc2cc(C(=O)NC3CCCCC3)c(=O)oc2c1,u,13%,u,u,-2%,8%
O=C(Cn1c2ncccc2c(=O)n1-c1ccccc1)NCc1ccccc1Cl,x,x,-2%,x,x,x
N/C(=N\OC(=O)CC1CCCCC1)c1ccc([N+](=O)[O-])cc1,-1%,6%,u,2%,22%,4%
Cc1ccnc(-n2c(C)cc(/C=N/NC(=O)COc3cccc4cccnc34)c2C)c1,-3%,1%,13µM*,-2%,-5%,x
C=CCOc1ccc(/C=C(\C#N)C(=O)Nc2ccccn2)cc1OC,1%,1%,3%,0%,11%,x
